We go through five molecules from PubChem BioAssay.

A short description of assay [1]: Her2 expression decrease, cell viability multiplex – SKBR3 breast tumor cells, AlphaScreen, ATP viability, primary screen (AID 461;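 active = Her2 level under about 52% in both replicate screens, with viability over 70% of control, limit read from the data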;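 as to Her2 level: lower value means less Her2 protein in the cells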;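 as to viability: percent of carrier control wells set as 100% viability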). Conditions: SKBR3 Her2 protein level, 18-24 h, measured here: SKBR3 viability, ATP luminescence, at 10 µM. On the technique in general: Alpha assays give light when donor and acceptor beads are brought close together.
Assay [2] deals with Receptor tyrosine-protein kinase erbB-2 (Homo sapiens) (UniProt P04626). The assay is described as above. As to conditions: 18-24 h, at 10 µM, stronger effect = lower value.
Sequence of Receptor tyrosine-protein kinase erbB-2 (Homo sapiens) (P04626 whole entry, looked up): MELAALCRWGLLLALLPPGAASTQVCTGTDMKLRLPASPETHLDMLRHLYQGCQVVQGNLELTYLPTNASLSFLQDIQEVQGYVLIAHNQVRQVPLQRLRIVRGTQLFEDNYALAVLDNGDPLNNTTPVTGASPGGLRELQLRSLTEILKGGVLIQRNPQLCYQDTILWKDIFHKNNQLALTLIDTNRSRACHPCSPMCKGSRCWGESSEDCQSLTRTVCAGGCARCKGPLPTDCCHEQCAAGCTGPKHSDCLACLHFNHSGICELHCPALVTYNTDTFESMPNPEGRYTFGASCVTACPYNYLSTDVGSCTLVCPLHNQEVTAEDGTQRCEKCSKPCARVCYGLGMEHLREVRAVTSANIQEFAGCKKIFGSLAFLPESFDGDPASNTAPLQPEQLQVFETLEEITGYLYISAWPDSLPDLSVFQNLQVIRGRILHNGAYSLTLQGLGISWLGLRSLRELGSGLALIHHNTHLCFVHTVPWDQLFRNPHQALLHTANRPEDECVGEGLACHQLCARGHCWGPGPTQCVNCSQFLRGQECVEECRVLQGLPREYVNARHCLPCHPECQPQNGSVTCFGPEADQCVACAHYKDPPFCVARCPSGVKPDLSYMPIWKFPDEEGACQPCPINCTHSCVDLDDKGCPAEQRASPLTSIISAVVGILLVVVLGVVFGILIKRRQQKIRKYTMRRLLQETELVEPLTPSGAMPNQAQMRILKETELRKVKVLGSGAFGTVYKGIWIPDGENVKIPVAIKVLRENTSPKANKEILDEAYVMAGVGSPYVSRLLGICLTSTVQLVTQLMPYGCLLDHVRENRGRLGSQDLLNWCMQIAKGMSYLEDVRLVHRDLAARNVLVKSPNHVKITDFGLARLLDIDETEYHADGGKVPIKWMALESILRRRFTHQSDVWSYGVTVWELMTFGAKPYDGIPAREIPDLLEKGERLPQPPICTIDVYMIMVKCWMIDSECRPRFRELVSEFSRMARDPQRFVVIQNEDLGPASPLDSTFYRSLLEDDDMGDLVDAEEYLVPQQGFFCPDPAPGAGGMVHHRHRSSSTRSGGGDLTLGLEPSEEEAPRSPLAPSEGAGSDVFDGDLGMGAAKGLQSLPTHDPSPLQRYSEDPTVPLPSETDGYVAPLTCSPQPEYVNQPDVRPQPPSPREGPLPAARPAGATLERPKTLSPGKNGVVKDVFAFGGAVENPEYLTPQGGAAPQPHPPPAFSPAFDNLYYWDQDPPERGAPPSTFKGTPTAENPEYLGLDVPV
Assay [3] can be described thus: reduced viability of SK-BR-3 breast cancer cells – cell-based, 24 h, human, pilot screen (AID 572;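 active = viability at or below 10% of carrier control in both of two separate runs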;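 also: compound exposure lasted between 18 and 24 h rather than exactly 24 h; 100% = carrier-treated control wells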). Conditions: SK-BR-3 viability, CellTiter-Glo luminescence, at 10 µM, stronger effect = lower value. (In general: In ATP-based viability assays light output follows the ATP content of the culture.)
A short description of assay [4]: HUVEC growth inhibition – cell-based, human, primary screen (AID 575;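 active = viability at or below 30% in both replicate assays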;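 also: 100% = median of untreated cell wells with 0.1% DMSO on each plate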). Conditions: HUVEC proliferation, CellTiter-Glo luminescence, 72 h; at 10 µM; stronger effect = lower value.
Assay [5] in a line: H69AR cell proliferation blockers – human, duplicate replicates, primary screen (AID 580;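 active = viability at or under a set limit in both replicates, limit being median viability minus 3 SD, cut at about 48% in these data, passing the limit was not always enough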;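 also: 100% = mean luminescence of untreated wells and 0% = no signal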). Conditions: H69AR lung tumor cells viability, ATP luminescence, 72 h; at 10 µM; stronger effect = lower value.
Assay [6] in a line: MRP1 drug-resistance reversers in H69AR cells – cell-based, doxorubicin co-treatment, pilot screen (AID 601;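 active = viability loss from added drug above about 55%, and viability with drug at most 40%, in both replicates, limit read from the data, passing the limit was not always enough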). Conditions: CellTiter-Glo, 72 h, at 10 µM; for differential viability (reversal): stronger effect = higher value.
The nature of assay [7]: yeast transport mutant growth inhibition pilot in 384-well plates, post-Golgi transport modulator project (AID 636; in the data active = inhibition above about 31%). Conditions: absorbance 615 nm, about 18 h, stronger effect = higher value.
The nature of assay [8]: growth suppression of yeast trafficking mutant, preliminary HTS, modulators of trafficking downstream of Golgi apparatus project, 1536-format plate, OD 615 nm (AID 637; in the data active = inhibition above about 30%). As to conditions: yeast transport mutant growth, absorbance 615 nm, 18 h; stronger effect = higher value.
Assay [9] is described as follows: S. cerevisiae growth inhibition in permissive medium (OD615), pilot counter-assay for S. cerevisiae lifespan shortening project, permissive growth control (AID 705;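 active = growth inhibition above 25% in both replicates, a cutoff set 3 SD above the mean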). Conditions: OD615, 24 h, at 10 µM, stronger effect = higher value.
Assay [10] is described as follows: S. cerevisiae growth inhibition in restrictive medium, OD615, pilot screen, restrictive growth control, yeast lifespan reduction project (AID 706;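 active = growth inhibition above a set limit, 3 SD over mean compound inhibition, in both replicates, cut at about 43% in these data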;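 also: modified DeaD lifespan yeast strain shifted to restrictive glucose medium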). As to conditions: OD615, 48 h, at 10 µM, stronger effect = higher value.
Assay [11] can be described thus: doxorubicin toxicity protection in MRP-1 cells – H69AR cells, CellTiter-Glo, duplicate, MRP-1 activator project, pilot screen (AID 807;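 active = viability increase at or above a cutoff of the median across tested compounds plus 3 SD, cut at about 8.5% in these data, passing the limit was not always enough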;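 also: compound pretreatment 18-22 h then 72 h combined with doxorubicin; 0% = doxorubicin alone and 100% = vehicle without doxorubicin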). As to conditions: H69AR viability with doxorubicin, CellTiter-Glo luminescence; at 10 µM; stronger effect = higher value.
Assay [12] can be described thus: viability of HCT116 without oncogenic beta-catenin – human colon tumor cells, pilot screen (AID 823;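 active = cell viability at or below a set limit in both duplicate runs, the limit being the all-compound median minus 4 SD, cut at about 23% in these data, passing the limit was not always enough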;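 also: 0% = wells killed by 20 µM Hyamine and 100% = untreated DMSO cell wells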). Conditions: HCT116 beta-catenin knockout viability, CellTiter-Glo, 60 h; at 10 µM; stronger effect = lower value.
The nature of assay [13]: viability of PTEN-null HCT116 cells – cell-based, HCT116 clonal line, CellTiter-Glo, pilot screen (AID 824;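 active = viability at or below 27.92% in each of two runs, the all-compound median minus 4 SD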;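 also: 0% = 20 µM Hyamine control and 100% = vehicle cell control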). As to conditions: HCT116 PTEN-deleted viability, 60 h, at 10 µM, stronger effect = lower value.
Assay [14] can be described thus: RAM pathway blockade in budding yeast – dse1pr::URA3 reporter, 5-FOA selection, pilot screen (AID 869).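 Also: 0% = DMSO wells with no growth and 100% = 10 µM 1-NA-PP1 with full growth; RAM network block rescues cells from 5-FOA so hits raise OD615 growth.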 As to conditions: S. cerevisiae dse1pr::URA3 5-FOA growth, OD615, 2 d; at 10 µM; stronger effect = higher value; strain carries analog-sensitive mutant Cbk1 kinase.
A short description of assay [15]: RAM signaling pathway blockade in yeast – S. cerevisiae, Pdr1DBD-CYC8 efflux-inhibited sensitized strain, primary screen (AID 1298;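 active = RAM network inhibition above 8.4% in each of two replicates, 3 SD over the compound average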;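 also: 0% = DMSO untreated cells without growth and 100% = 10 µM 1-NA-PP1 full growth; higher means more yeast growth rescued from 5-FOA killing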). As to conditions: S. cerevisiae cbk1-as DSE1-URA3 strain, 5-FOA growth OD615, 2 d; at 50 µM; stronger effect = higher value.
Setting [16] is: H69AR cells + 2 uM doxorubicin, measured here: viability with 2 uM doxorubicin, stronger effect = lower value.
The mark [17] stands for this setting: H69AR cells, compound alone cytotoxicity.

Records with an inconclusive call do not appear. Activity calls are given as the source filed them.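 The calls were made as follows, unless noted: active = inhibition over a set limit, the all-compound mean plus 3 SD, in both replicate runs; inconclusive = over that limit in just one replicate run; inactive = at or under that limit in both runs.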

In the case of `Cc1nn(-c2ccc(F)cc2)c2c1cc(C#N)c1nc3ccccc3n12`, the viability in assay [1] is 102%; in assay [3] it was 102% (inactive); in [4], 56.2% (inactive); in assay [5] it was 86.3% (inactive); in assay [6] (setting [16]), 80.9%; in assay [6] (setting [17]) it was 86.3%. Moreover, the viability in assay [12] was 95.9% (inactive); in assay [13], 93.5% (inactive). Moreover, the Her2 level in assay [2] was 81% (inactive). For the same molecule, the differential viability (reversal) in [6] (H69AR cells + 2 uM doxorubicin) is 5.42% (inactive). Also, the values for the inhibition in assay [7], in assay [8] and in assay [14] were -2.89% (inactive), -2.67% (inactive) and 0.36% (inactive), respectively. Further, the growth inhibition is 1.38% (inactive) in assay [9] and 8.66% (inactive) in assay [10]. Besides, the viability increase in [11] was -1.92% (inactive). The RAM network inhibition in assay [15] was 6.61% (inactive).
As for `COC(=O)CCCCC(=O)C1C(=O)CC(C)(C)C(C(=O)OC)C1=O` (stereo not given), the viability in [1] was 91.5%; in assay [3] it was 91.5% (inactive); in assay [4], 91.2% (inactive); in [5], 91.7% (inactive); in assay [6] (setting [16]) it was 95.5%; in [6] (setting [17]), 91.7%. Also, the viability was 94.4% (inactive) in assay [12] and 93.6% (inactive) in assay [13]. Moreover, in assay [2], the Her2 level is 118% (inactive). For the same molecule, the differential viability (reversal) in [6] (H69AR cells + 2 uM doxorubicin) is -3.76% (inactive). Also, the inhibition in assay [7] was 2.08% (inactive); in assay [8], -8% (inactive); in assay [14] it was 1.31% (inactive). Further, the growth inhibition was -15.7% (inactive) in assay [9] and -6.2% (inactive) in [10]. The viability increase in assay [11] was -1.69% (inactive). Further, in assay [15], the RAM network inhibition is -0.78% (inactive).
For the molecule `Cc1cc2cc(CCNC(=O)CC(C)C)c(=O)[nH]c2cc1C`, the viability was 102% in assay [1]; 102% (inactive) in assay [3]; 93.3% (inactive) in assay [4]; 90.2% (inactive) in assay [5]; 89.4% in [6] (setting [16]); 90.2% in assay [6] (setting [17]). Besides, the values for the viability in assay [12] and in [13] were 104% (inactive) and 97.7% (inactive), respectively. Further, the Her2 level in assay [2] is 128% (inactive). Also, in [6] (H69AR cells + 2 uM doxorubicin), the differential viability (reversal) was 0.865% (inactive). Moreover, the inhibition in assay [7] was -3.73% (inactive); in assay [8], 5% (inactive); in assay [14] it was 0.365% (inactive). Further, the figures for the growth inhibition in assay [9] and in assay [10] were -7.38% (inactive) and -5.57% (inactive), respectively. For the same molecule, the viability increase in assay [11] is -0.47% (inactive). The RAM network inhibition in [15] was 0.73% (inactive).
`COc1ccccc1N(CC(=O)Nc1cccnc1)S(C)(=O)=O`: the viability was 94.5% in assay [1]; 94.5% (inactive) in assay [3]; 89.8% (inactive) in assay [4]; 89.3% (inactive) in [5]; 87.8% in [6] (setting [16]); 89.3% in [6] (setting [17]). Further, the viability in assay [12] was 103% (inactive); in [13], 97.2% (inactive). In addition, in assay [2], the Her2 level was 108% (inactive). Further, in assay [6] (H69AR cells + 2 uM doxorubicin), the differential viability (reversal) was 1.5% (inactive). For the same molecule, the inhibition in assay [7] is 0.81% (inactive); in assay [8], -3.28% (inactive); in [14], 2.62% (inactive). Moreover, the growth inhibition in assay [9] is -5.2% (inactive); in [10], 13.5% (inactive). Moreover, the viability increase in assay [11] is -1.31% (inactive). Moreover, the RAM network inhibition in assay [15] was 3.47% (inactive).
As for `CN1CCN(C(=O)c2ccc(CS(=O)(=O)c3c(Cl)cccc3Cl)o2)CC1`, the viability is 98.5% in [1]; 98.5% (inactive) in [3]; 97.4% (inactive) in assay [4]; 94.3% (inactive) in assay [5]; 85.8% in assay [6] (setting [16]); 94.3% in assay [6] (setting [17]). For the same molecule, the figures for the viability in assay [12] and in assay [13] were 103% (inactive) and 96% (inactive), respectively. Further, the Her2 level in assay [2] was 88.5% (inactive). Further, in assay [6] (H69AR cells + 2 uM doxorubicin), the differential viability (reversal) was 8.46% (inactive). Besides, the figures for the inhibition in assay [7], in assay [8] and in assay [14] were -2% (inactive), -2.46% (inactive) and 1.41% (inactive), respectively. Further, the growth inhibition in [9] was -7.05% (inactive); in [10], -12% (inactive). The viability increase in assay [11] was 0.72% (inactive). Besides, the RAM network inhibition in assay [15] was 0.22% (inactive).

Usually viability stands for a read-out of living cells in per cent, often relative to untreated cells. In general, inhibition refers to the drop in the measured response relative to a control, in per cent.
